Assay outcomes from PubChem BioAssay.
mHTT CaM bind: mutant huntingtin-calmodulin interaction inhibitors – biochemical, AlphaScreen, primary screen | P42858 | AlphaScreen His-mHTT/GST-CaM binding, luminescence | inhibition, % at 15 µM | hit rate 3.6% among 190,000;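 also: 0% = both proteins with DMSO and 100% = one protein alone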
Target sequence (P42858 whole entry, looked up, stated change not applied): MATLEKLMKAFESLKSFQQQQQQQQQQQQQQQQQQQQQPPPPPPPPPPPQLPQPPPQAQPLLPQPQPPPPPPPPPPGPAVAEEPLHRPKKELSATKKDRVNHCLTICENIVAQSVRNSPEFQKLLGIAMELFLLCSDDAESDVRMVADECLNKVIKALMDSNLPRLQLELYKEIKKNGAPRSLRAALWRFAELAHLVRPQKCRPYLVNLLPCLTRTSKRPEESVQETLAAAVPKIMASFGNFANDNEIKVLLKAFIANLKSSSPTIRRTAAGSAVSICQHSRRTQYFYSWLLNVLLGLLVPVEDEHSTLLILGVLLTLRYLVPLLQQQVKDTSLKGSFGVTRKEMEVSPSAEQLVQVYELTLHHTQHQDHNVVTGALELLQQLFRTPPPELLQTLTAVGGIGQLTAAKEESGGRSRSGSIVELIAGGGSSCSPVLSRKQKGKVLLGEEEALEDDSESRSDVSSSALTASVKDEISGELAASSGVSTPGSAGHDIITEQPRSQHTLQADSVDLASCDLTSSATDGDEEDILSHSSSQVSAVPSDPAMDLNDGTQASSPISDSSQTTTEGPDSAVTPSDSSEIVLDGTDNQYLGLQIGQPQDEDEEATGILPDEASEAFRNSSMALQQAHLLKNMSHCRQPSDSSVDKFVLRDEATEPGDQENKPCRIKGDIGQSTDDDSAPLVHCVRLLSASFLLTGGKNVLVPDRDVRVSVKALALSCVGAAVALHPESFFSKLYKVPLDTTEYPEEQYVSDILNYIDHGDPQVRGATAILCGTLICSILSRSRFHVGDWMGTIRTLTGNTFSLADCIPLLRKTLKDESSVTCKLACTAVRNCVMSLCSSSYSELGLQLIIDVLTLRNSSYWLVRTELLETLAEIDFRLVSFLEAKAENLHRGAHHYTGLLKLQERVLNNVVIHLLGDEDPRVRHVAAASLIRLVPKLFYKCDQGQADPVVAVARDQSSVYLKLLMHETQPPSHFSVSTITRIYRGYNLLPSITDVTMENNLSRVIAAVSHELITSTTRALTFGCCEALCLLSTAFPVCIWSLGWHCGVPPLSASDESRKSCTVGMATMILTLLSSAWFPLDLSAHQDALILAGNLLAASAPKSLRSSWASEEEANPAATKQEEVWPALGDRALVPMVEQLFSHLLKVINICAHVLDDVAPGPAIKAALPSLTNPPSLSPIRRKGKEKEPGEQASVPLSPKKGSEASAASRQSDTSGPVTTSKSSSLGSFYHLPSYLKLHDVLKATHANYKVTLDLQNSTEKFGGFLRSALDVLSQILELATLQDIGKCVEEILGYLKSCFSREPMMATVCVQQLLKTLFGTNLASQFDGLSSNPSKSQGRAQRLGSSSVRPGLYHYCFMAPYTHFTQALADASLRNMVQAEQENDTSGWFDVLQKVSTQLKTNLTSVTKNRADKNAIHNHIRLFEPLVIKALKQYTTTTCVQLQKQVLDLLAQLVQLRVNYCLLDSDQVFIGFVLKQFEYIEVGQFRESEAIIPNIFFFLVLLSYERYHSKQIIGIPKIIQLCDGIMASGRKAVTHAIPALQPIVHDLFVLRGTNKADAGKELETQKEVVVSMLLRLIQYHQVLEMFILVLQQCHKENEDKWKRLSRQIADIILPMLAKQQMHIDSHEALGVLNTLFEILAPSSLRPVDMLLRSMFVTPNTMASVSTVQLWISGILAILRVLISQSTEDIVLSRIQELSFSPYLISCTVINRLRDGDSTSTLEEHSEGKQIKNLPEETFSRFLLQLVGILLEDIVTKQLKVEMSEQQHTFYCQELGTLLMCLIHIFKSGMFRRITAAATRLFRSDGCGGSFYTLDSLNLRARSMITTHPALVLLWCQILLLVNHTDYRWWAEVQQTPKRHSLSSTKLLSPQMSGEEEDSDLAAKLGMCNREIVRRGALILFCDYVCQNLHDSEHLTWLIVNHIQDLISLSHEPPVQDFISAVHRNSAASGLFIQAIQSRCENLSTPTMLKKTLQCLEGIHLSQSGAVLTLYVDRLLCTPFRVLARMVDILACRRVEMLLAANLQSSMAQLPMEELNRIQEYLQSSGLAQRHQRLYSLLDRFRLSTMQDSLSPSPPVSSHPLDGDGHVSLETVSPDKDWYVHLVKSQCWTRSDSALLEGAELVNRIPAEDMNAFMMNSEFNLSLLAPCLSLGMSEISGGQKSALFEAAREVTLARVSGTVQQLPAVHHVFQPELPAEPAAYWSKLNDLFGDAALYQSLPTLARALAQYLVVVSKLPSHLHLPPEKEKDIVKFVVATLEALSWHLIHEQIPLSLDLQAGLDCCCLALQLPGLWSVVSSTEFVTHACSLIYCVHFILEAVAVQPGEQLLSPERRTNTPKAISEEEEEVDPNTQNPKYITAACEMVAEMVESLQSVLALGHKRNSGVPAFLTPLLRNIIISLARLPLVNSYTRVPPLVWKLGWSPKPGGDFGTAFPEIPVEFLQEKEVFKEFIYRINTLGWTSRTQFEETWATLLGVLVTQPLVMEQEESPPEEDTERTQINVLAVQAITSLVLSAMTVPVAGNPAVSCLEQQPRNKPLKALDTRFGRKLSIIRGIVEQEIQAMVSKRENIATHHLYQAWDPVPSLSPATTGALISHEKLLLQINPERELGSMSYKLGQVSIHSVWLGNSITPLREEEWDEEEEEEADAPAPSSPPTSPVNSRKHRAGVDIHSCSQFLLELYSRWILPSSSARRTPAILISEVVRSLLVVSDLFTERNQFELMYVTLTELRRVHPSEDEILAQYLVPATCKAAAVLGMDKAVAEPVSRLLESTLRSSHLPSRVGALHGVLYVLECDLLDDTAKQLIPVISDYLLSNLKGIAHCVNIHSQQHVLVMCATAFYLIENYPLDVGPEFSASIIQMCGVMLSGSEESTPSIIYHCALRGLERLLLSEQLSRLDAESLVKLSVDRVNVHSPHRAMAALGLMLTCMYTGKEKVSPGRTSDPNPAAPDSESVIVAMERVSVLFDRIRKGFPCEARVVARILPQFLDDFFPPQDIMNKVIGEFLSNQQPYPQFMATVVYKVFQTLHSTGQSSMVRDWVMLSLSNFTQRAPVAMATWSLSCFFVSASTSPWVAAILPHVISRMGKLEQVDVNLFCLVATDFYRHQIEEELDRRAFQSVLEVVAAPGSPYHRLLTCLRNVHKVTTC
Pf apPOL inh: Pf-apPOL inhibitors, biochemical, fluorescence. Recombinant Pf-apPOL, molecular beacon fluorescence, 1.5 h. Plasmodium falciparum apicoplast DNA polymerase (apPOL). AID 1794808, 2022. inhibition, % at 10 µM. hit rate 0.25% among 210,000
* marks the source's active call; other numbers are inactive results; . = not tested or not shown. Hits are enriched below; roughly 3.5% of the tested compounds scored in any of these assays. Rule as the data show it: active = inhibition above about 50%; inactive = the rest.

SMILES	mHTT CaM bind	Pf apPOL inh
CS(=O)(=O)N(Cc1ccccc1)c1ccc(C(=O)Nc2ccc(F)cc2)cc1	7.0	0.5
Cc1ccc(N2CC(C(=O)Nc3nc4ccccc4s3)CC2=O)cc1Cl (stereo unspecified)	55.0*	-0.9
COc1ccc(C(=O)Nc2cccc(-c3nc4ccccc4[nH]3)c2)cc1	.	-8.7
O=C(c1ccccc1)N1CCN(C(=O)c2cccs2)CC1	-6.4	0.9
Cc1cc(-c2ccc(NC(=O)c3ccoc3C)c(C)c2)ccc1NC(=O)c1ccoc1C	1.0	3.5
O=[N+]([O-])c1ccccc1NN=C1CCCC1	57.7*	.
c1ccc(-c2nc(-c3cccnc3)[nH]c2-c2ccccc2)cc1	.	-3.3
O=C(Nc1c(Cc2ccccc2)nc2ccccn12)C(Cl)Cl	44.3	22.5
COCC(=O)N1N=C(c2cccc(NS(C)(=O)=O)c2)CC1c1ccccc1F (stereo unspecified)	-16.9	1.7
COc1ccc(-n2ncc3c(Nc4ccc(C)c(Cl)c4)ncnc32)cc1	15.0	-6.3
Cn1ncc([N+](=O)[O-])c1C(=O)NNC(=S)NC1CCCC1	-1.9	.
Cc1cccc(-n2nc(C)c3sc(N4CCCN(C(=O)C5CCCCC5)CC4)nc32)c1	67.8*	-0.5
COc1cccc2cc(C(=O)NCCn3nc(-c4ccco4)ccc3=O)oc12	-1.2	5.4
O=C(NCc1cccnc1)c1nc(-c2ccc(Cl)cc2)n2c1CCCCC2	21.4	-0.2
O=c1ccc(-c2noc(-c3cccc(Cl)c3)n2)c[nH]1	-5.5	1.2
CCOc1ccc(C(=O)Nc2ccccc2N2CCOCC2)cc1Br	-10.1	-5.5
COc1ccccc1-c1ccc(C=C2C(=O)OC(C)(C)OC2=O)o1	15.0	-6.4
CCc1ccc(S(=O)(=O)N2CCN(Cc3nc4ccccc4[nH]3)CC2)s1	99.6*	-52.4
O=C(c1ccccc1)N1CCC(CCNS(=O)(=O)c2ccc3c(c2)CCCC3)CC1	60.2*	4.0
O=C(O)c1ccc(N=Cc2cc([N+](=O)[O-])ccc2O)cc1	2.0	-1.2
COc1c(O)cc2c(c1O)C1OC(CO)C(O)C(O)C1OC2=O (stereo unspecified)	.	-10.1
CC(C)C1C(=O)N(Cc2cn(CCC3OCCCO3)nn2)CCS(=O)(=O)N1Cc1ccc(-c2ccc(Cl)c(Cl)c2)cc1 (stereo unspecified)	73.6*	-5.8
CC(=O)Nc1ccc(NC2=CC(=NS(=O)(=O)c3ccccc3)c3ccccc3C2=O)cc1	71.0*	-1.6
Cn1nccc1C(=O)N1CCC(CCOc2cccc(F)c2)CC1	6.1	-4.3
COCCNC(=O)C1Cc2ccccc2N2CCN(c3cccc(Cl)c3)CC12 (stereo unspecified)	57.1*	2.5
SMILES	mHTT CaM bind	Pf apPOL inh
CC1=C(C(=O)Nc2ccccn2)C(c2ccc(N(C)C)cc2)n2ncnc2N1 (stereo unspecified)	4.0	-3.4
COc1ccc(/C=C2/C(=O)ON=C2C)cc1Br	14.0	-11.8
COc1ccc(CNc2cccc(N(C)C)c2)cc1	96.3*	-3.3
CN(CCc1ccccc1)CC(O)c1cccc([N+](=O)[O-])c1 (stereo unspecified)	-3.9	-3.9
Cc1ccc(S(=O)(=O)N2CC=C(c3cn(C)c4ncccc34)CC2)cc1	3.7	-6.7
C=CCc1cccc2cc(C(=O)Nc3ccc(Cl)c(Cl)c3)c(=O)oc12	17.0	3.2
CCNC(=O)c1cncc(-c2ccc(F)cc2F)c1	4.7	38.1
COCCc1nc(C2CCCN(Cc3ccccn3)C2)n[nH]1 (stereo unspecified)	89.0*	-22.5
COc1cc(O)c(C(CC(=O)N2CCCC2)c2ccc3c(c2)OCO3)c(OC)c1 (stereo unspecified)	13.1	-0.3
Cc1ccc(NC(=O)C2(c3ccccc3)CCOCC2)cc1	-2.3	-4.8
CCOc1cc(/C=C2/C(=O)N(c3ccc(C)c(C)c3)N=C2C)cc(I)c1O	72.0*	-16.3
Cc1ccc(C2CC(c3ccc(C)c(C)c3)=NN2C(=O)CN(C)C(=O)C2CC2)cc1 (stereo unspecified)	6.4	2.2
CC1=C(C)CC2C(=O)C3=C(C(=O)C2C1)C1c2ccccc2C3c2ccccc21 (stereo unspecified)	61.0*	-2.1
Brc1ccc(C=Nc2c(-c3ccco3)nc3ccccn23)cc1	33.0	-1.2
COc1ccc(N2CCN(C(=O)c3ccnc(-c4ccsc4)c3)CC2)cc1	32.3	-0.3
Fc1ccc(C2=CC(c3ccccc3)n3c(nc4ccccc43)N2)cc1 (stereo unspecified)	-10.0	20.9
CCN(CC)c1ccc(-c2c(C#N)c(N)nc(OC)c2C#N)cc1	-9.0	1.3
Cc1sc2ccn(C)c(=O)c2c1C(=O)N1CCN(c2cccc(Cl)c2)CC1	96.0*	-1.0
CN(C)C(=O)NC(c1ccccc1)c1cc([N+](=O)[O-])c2cccnc2c1O (stereo unspecified)	100.0*	-10.1
